The results in this text go back to ChEMBL document CHEMBL3988442, “University of Dundee, Small-Polar-MMV Screening Library” (2021).

Set-up in all cases: scale not given: direction of the effect not stated beside the values
In experiment [1] the target is Protein translocase subunit SecA (Escherichia coli (strain K12)) (UniProt P10408). Put plainly: Assay to Identify E. coli SecA ATPase Inhibitors. In kind it is functional. Particulars: 30 µM.
Experiment [2] has as its target T1, Ubiquitin-activating enzyme e1, putative (Leishmania donovani (strain BPK282A1)) (UniProt E9BSI1).
T1 sequence (whole entry): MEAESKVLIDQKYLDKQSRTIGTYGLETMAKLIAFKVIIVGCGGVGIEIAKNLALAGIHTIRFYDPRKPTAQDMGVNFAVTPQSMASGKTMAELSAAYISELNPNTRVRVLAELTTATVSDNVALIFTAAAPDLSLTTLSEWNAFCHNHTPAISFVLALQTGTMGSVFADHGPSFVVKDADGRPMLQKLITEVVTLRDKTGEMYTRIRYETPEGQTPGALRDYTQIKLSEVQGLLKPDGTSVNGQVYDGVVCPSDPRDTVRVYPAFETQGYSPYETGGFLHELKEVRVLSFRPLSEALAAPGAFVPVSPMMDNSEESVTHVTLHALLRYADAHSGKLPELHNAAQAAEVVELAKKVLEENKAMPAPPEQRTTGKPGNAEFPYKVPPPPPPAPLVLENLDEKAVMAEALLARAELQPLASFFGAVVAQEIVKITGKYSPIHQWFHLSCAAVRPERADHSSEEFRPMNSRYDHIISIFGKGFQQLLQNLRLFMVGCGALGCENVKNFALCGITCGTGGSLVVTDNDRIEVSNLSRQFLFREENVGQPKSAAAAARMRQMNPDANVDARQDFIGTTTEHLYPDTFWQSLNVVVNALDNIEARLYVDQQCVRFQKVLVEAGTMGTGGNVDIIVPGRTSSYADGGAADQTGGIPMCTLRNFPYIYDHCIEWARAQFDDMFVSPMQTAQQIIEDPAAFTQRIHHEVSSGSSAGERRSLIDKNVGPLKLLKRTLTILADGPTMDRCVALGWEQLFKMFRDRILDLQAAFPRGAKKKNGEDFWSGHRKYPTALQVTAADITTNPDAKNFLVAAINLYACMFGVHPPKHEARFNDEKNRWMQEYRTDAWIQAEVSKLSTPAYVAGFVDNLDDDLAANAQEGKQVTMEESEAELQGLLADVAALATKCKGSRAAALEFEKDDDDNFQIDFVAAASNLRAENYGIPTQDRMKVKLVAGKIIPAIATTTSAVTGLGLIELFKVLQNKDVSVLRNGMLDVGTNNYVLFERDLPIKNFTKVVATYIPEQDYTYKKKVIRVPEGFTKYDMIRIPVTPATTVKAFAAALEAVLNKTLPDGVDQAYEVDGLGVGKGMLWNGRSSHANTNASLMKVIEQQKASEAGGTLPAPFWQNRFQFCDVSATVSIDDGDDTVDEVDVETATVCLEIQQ
Put plainly: Leishmania donovani Ubiquitin Activating Enzyme (LdE1). Format: functional. To be noted: 30 µM.

Experiment [3] has as its target AMP-activated protein kinase, AMPK (Homo sapiens) (UniProt P54646+O43741+P54619+Q9UGJ0+Q9Y478+Q13131+Q9UGI9). Description: AMP-dependent Kinase enzyme assay. An in vitro enzyme assay that detects ADP turnover that is directly proportional to AMPK activity. This uses naive AMPK that is activated during the assay with MK-8722. Format: functional. To be noted: 30 µM.

Experiment [4] has as its target Sialic acid-binding Ig-like lectin 9 (Homo sapiens) (UniProt Q9Y336). Put plainly: Hs-Siglec9 ALPHAscreen SOP 20170721. To be noted: 10 µM.
The next experiment deals with Trypanosoma cruzi. Put plainly: Trypanosoma cruzi phosphomannomutase and mannose-1-phosphate guanylyltransferase assay. In kind it is functional. To be noted: 10 µM.
Experiment [5] addresses T2, Arginase-2, mitochondrial (Homo sapiens) (UniProt P78540).
T2 sequence (whole entry): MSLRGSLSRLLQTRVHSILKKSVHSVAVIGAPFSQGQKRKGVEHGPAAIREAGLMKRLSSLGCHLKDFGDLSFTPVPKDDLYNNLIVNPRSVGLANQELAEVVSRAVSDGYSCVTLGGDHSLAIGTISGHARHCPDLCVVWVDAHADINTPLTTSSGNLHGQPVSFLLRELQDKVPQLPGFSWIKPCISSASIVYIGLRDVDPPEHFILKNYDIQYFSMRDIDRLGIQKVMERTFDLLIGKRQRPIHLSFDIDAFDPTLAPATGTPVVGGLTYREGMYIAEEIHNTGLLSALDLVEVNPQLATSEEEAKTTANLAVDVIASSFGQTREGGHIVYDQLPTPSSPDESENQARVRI
Put plainly: in vitro enzyme assay to detect the production of urea directly proportional to the activity of Arginase II. Further: in the data most compounds retested in dose-response had high values. Particulars: 33.3 µM. Format: functional.

Experiment [6] has as its target T3, Proteasome subunit beta (Trypanosoma cruzi) (UniProt O96673).
T3 sequence (whole entry): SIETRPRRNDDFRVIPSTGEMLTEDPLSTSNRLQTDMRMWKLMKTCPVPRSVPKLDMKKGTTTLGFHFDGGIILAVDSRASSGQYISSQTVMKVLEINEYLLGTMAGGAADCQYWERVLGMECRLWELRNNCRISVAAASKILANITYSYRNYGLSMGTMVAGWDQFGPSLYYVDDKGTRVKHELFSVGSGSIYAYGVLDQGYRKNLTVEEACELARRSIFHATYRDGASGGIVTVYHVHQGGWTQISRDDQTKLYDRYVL
Put plainly: Trypanosoma cruzi proteasome chymotrypsin-like activity (TcProtChymo) assay. Further: in the data most compounds retested in dose-response had high values. Format: functional. Particulars: 9.37 µM.

The species entered for another experiment is Homo sapiens. Description: To identify inhibition of the IFN signalling (Jak-Stat) pathway via expression of an eGFP reporter gene under the control of an IFN-stimulated response element (ISRE) containing MxA promoter. In kind it is functional. Particulars: 30 µM. In general terms: Reporter assays use an easily measured gene product as a stand-in for the process of interest.

Experiment [7] addresses T4, Tyrosyl-tRNA synthetase, putative (Trypanosoma cruzi (strain CL Brener)) (UniProt Q4DSP6).
T4 sequence (whole entry): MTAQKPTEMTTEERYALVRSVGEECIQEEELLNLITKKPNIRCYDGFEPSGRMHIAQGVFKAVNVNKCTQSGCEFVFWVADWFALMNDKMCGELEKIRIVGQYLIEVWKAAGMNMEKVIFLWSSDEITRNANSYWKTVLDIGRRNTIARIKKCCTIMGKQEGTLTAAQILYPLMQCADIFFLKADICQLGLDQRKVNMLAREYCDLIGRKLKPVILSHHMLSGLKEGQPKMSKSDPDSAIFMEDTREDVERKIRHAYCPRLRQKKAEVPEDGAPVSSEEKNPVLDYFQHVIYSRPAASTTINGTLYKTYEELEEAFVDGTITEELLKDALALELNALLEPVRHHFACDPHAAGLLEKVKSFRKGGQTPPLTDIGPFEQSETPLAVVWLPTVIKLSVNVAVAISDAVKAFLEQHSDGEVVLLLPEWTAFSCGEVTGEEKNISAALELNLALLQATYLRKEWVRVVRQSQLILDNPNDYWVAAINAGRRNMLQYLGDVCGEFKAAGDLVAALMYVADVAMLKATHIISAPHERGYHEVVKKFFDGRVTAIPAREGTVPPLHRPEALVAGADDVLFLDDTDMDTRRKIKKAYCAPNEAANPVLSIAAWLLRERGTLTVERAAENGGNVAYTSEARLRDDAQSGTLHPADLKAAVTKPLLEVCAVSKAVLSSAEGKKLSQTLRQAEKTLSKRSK
Put plainly: Trypanosoma cruzi tyrosyl tRNA synthetase (TcYRS) _High Tyrosine SOP. Further: in the data most compounds retested in dose-response had high values. In kind it is functional. Particulars: 30 µM.

For experiment [8], the target named is T4, Tyrosyl-tRNA synthetase, putative (Trypanosoma cruzi (strain CL Brener)). Description: Trypanosoma cruzi tyrosyl tRNA synthetase (TcYRS) SOP. Particulars: 30 µM. In kind it is functional.
Experiment [9] addresses Chromo domain-containing protein 1 (Saccharomyces cerevisiae (strain ATCC 204508 / S288c) (Baker's yeast)) (UniProt P32657). Put plainly: ScCHD-1 Enzyme Inhibition Assay. Further: in the data most compounds retested in dose-response had high values. Format: functional. Particulars: 30 µM.

For some of these results: Measured potencies and affinities stand elsewhere.

Sequence of Chromo domain-containing protein 1 (Saccharomyces cerevisiae (strain ATCC 204508 / S288c) (Baker's yeast)) (P32657 whole entry, the tested form may be a part): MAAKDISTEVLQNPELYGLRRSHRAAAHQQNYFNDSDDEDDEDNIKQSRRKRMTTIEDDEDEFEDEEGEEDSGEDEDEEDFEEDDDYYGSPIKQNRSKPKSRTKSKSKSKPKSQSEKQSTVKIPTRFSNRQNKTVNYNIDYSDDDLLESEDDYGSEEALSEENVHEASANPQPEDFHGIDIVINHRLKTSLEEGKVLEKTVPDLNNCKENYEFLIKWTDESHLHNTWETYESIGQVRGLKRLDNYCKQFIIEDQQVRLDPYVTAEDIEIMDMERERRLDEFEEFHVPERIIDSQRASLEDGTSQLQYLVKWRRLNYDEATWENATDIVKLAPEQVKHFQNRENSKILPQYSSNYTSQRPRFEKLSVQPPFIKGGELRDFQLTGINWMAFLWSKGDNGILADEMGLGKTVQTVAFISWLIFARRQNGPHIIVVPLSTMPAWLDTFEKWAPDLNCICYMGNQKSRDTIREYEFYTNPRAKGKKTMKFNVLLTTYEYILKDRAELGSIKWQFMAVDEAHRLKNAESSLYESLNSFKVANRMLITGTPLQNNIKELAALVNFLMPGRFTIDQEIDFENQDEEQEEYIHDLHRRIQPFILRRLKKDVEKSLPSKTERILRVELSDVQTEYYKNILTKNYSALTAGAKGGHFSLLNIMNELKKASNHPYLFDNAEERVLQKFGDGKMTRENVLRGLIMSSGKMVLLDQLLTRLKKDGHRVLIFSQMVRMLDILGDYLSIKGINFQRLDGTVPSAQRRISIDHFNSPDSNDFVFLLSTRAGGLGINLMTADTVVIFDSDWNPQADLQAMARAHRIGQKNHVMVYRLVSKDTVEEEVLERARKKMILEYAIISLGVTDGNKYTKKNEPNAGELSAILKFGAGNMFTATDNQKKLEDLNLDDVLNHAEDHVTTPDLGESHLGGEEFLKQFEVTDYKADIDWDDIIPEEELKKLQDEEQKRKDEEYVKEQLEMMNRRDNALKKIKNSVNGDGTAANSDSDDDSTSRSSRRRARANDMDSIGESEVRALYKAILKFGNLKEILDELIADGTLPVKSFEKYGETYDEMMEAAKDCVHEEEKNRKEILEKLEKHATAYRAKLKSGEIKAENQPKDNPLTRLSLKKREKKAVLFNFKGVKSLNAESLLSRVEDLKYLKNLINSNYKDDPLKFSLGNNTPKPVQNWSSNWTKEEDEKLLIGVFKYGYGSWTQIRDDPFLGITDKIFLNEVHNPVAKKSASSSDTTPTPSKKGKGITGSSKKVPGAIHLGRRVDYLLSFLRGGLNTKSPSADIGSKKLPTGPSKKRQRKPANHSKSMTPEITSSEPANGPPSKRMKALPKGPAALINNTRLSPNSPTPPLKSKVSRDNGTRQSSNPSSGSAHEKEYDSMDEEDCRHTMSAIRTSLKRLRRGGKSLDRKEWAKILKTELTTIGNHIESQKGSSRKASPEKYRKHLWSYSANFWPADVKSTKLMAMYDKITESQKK
Sequence of Sialic acid-binding Ig-like lectin 9 (Homo sapiens) (Q9Y336 whole entry): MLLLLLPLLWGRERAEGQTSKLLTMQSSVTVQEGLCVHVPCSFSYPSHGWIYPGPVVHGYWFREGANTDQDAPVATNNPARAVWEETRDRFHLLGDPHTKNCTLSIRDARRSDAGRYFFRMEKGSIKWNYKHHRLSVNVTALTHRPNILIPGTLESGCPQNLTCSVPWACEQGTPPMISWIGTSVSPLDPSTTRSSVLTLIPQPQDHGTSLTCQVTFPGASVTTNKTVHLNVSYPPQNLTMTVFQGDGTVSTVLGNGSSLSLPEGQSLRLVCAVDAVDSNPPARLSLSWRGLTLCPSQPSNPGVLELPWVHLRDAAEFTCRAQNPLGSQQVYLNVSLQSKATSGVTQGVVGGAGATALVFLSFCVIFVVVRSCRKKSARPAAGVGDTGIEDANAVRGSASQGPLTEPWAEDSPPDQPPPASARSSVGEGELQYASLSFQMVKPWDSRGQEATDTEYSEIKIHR
Sequence of Protein translocase subunit SecA (Escherichia coli (strain K12)) (P10408 whole entry): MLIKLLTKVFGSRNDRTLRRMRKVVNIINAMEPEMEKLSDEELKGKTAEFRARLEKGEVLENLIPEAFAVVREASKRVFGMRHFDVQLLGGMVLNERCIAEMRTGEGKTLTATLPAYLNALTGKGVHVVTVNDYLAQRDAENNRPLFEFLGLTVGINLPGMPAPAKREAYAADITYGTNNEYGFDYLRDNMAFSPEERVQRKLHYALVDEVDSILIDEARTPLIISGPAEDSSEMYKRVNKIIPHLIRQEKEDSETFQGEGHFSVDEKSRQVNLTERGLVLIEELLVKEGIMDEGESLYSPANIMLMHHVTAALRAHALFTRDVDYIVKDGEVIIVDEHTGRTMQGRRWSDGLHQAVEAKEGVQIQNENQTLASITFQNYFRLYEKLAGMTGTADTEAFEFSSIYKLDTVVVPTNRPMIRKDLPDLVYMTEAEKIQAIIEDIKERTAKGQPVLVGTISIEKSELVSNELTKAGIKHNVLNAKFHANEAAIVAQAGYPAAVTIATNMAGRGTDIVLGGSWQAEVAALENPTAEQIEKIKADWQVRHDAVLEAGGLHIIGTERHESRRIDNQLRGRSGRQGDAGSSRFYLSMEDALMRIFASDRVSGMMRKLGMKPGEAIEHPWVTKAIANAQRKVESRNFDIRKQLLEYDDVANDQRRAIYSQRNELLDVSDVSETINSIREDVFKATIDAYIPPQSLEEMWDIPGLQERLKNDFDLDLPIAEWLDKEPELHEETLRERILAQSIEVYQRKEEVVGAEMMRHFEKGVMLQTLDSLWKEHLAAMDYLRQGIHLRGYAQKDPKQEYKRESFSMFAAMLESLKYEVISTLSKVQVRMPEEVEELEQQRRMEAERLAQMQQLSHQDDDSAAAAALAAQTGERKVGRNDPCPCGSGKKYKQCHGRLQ

Turning to `c1ccc(-c2cnc(CNCC3CCCN3c3cccnn3)o2)cc1` (stereo not drawn), the Percent Effect was -1.23% in experiment [1]; -5.2% in experiment [2]; 3.3% in [3]; -5.27% in [4]; 1.86% in the experiment on Trypanosoma cruzi; 3.16% in experiment [5]. Further, the Percent Effect in experiment [6] was 15.8%; in the experiment listed under Homo sapiens it was 0.932%; in [7], 16.2%; in [8], 21.2%; in experiment [9] it was -20.7%.

As to `CCCc1nc(C(=O)N2CCCn3nc(CCC(=O)O)cc3C2)cs1`, the Percent Effect in [1] was -7.52%; in experiment [2], 5.41%; in experiment [3], 2.34%; in experiment [4], 4.25%; with Trypanosoma cruzi, 1.54%; in [5], 2.38%. The Percent Effect in experiment [6] was 11%; in the experiment listed under Homo sapiens, 3.31%; in [7], 3.7%; in [8], 9.76%; in experiment [9], -5.37%.

Regarding `Cc1ncc2c(n1)CN(Cc1nnc(-c3occc3C)o1)CC2`, the Percent Effect was -2.4% in experiment [1]; 18.9% in [2]; -24.9% in experiment [3]; 14.5% in [4]; 6.04% in the experiment on Trypanosoma cruzi; 2.03% in experiment [5]. Further, the Percent Effect in experiment [6] is 6.82%; in the experiment filed under Homo sapiens, -0.684%; in experiment [7], 22.8%; in experiment [8], 30.5%; in [9] it was -8.36%.

Regarding `CC(C(=O)N1CCCN(c2ncccc2C#N)CC1)n1ccnc1` (stereo not drawn), the Percent Effect is -2.42% in [1]; 21.1% in experiment [2]; 0.0866% in experiment [3]; -9.53% in experiment [4]; 5.13% in the experiment with Trypanosoma cruzi; -1.08% in [5]. For the same compound, the Percent Effect in [6] is 7.19%; in the experiment filed under Homo sapiens, 14%; in experiment [7] it was 10.3%; in experiment [8] it was 18.5%; in [9], -9.73%.

On to `Cn1ncc2c1NC(=O)CC2c1ccccc1Cl` (stereo not drawn), for which the Percent Effect is -6.92% in experiment [1]; 10.5% in experiment [2]; 5.36% in experiment [3]; 7.02% in [4]; 3.6% in the experiment on Trypanosoma cruzi; -5.92% in experiment [5]. Also, the Percent Effect in experiment [6] was 6.62%; in the experiment listed under Homo sapiens, 16.4%; in experiment [7], 1.06%; in [8], 5.2%; in [9], -0.659%.

For `Cc1csc(Nc2cc(C3CCCCN3C)nc(C)n2)n1` (stereo not drawn), the Percent Effect in experiment [1] is 1.97%; in experiment [2], 8%; in experiment [3], 7.4%; in experiment [4], -13.6%; with Trypanosoma cruzi, -5.71%; in [5], 3.5%. Moreover, the Percent Effect is 17.5% in experiment [6]; 14.7% in the experiment filed under Homo sapiens; 4.25% in [7]; 6.41% in [8]; -0.0696% in experiment [9].

With `CC(C)SCC(=O)N1CCc2c(nc(N(C)C)nc2N(C)C)C1`, the Percent Effect in [1] is -5.05%; in experiment [2] it was 13.3%; in [3], -4.26%; in experiment [4], 19.7%; in the experiment with Trypanosoma cruzi, 6.52%; in experiment [5] it was 5.73%. Also, the Percent Effect in experiment [6] is 13.8%; in the experiment filed under Homo sapiens it was 10.8%; in experiment [7] it was 2.73%; in [8], 8.64%; in [9], -8.15%.

Take `CN(Cc1ccc(F)cc1)C(=O)CN1CCCC(Cn2cncn2)C1` (stereo not drawn): the Percent Effect in experiment [1] is -2.63%; in experiment [2], 2.53%; in experiment [3] it was 1.84%; in experiment [4], 7.47%; in the experiment with Trypanosoma cruzi, 3.49%; in [5] it was 1.52%. Further, the Percent Effect in [6] was -6.8%; in the experiment filed under Homo sapiens, -5.05%; in experiment [7], 7.39%; in experiment [8], 3.8%; in experiment [9] it was -2.65%.
